# Screens (PubChem)
# EBV LMP1 NFkB: reduces LMP1-driven NF-kappaB luciferase signal; hit rate 0.69% among 350,000; AID 504558; LMP1-induced NF-kappaB luciferase reporter cells, luminescence; inhibition, % at 12.5 µM; in the data active = inhibition above about 41%;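 note: 0% = neutral control wells and 100% = reference inhibitor control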
# TWEAK Fn14 block: TWEAK-Fn14 signaling inhibition; TWEAK-stimulated Fn14 reporter cells, luciferase luminescence, 8 h; inhibition, % at 10 µM; hit rate 2% among 360,000; AID 1159606; in the data active = inhibition above about 50%
# TROY NFkB inh: blocks TROY-dependent signaling in reporter cells; hit rate 0.98% among 360,000; Q293 LMP1-TROYcd NF-kB luciferase reporter, 4 h; inhibition, % at 10 µM; AID 1347056;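 active = compounds whose plate-normalised and pattern-corrected inhibition of the luciferase reporter signal at the single screening dose is 50% or more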
# HIF-2a inh: blocks HIF-2a reporter activity. hit rate 0.72% among 360,000. 786-0 RCC cells HIF-2a reporter, luciferase luminescence, overnight. inhibition, % at 18.8 µM;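 active = inhibition of the luminescence signal of 40% or more relative to plate controls, in a single-dose primary screen at 18.75 µM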
# MITF TRPM1 inh: reduces MITF-dependent TRPM1 promoter luciferase signal; hit rate 0.83% among 330,000; inhibition, % at 12.5 µM; SK-MEL-5 TRPM1 promoter luciferase, 24 h; AID 488899;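 active = mean inhibition across replicates of 60% or more, whatever share of single replicates reaches that level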
# Shn3 inh set2: Schnurri-3 reporter inhibition in Clone20 osteoblasts | Clone20 osteoblast Shn3 3'UTR firefly luciferase, 24 h | inhibition, % at 12.5 µM | hit rate 0.52% among 360,000 | AID 588674;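 active = mean inhibition of at least 75% with every replicate also reaching 75%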;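 note: 0% = median of neutral control wells and 100% = pilot-screen positive control compound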
# * hit, by the source's call; · = no result given. Only some compounds are listed: those with a hit (about 3.4% of all), similar ones and a draw of the others.
SMILES,EBV LMP1 NFkB,TWEAK Fn14 block,TROY NFkB inh,HIF-2a inh,MITF TRPM1 inh,Shn3 inh set2
Cc1nc(C)c(C(=O)O)s1,-2.1,94.6*,-5.2,8.1,4.1,-5.1
COc1ccccc1N1CCN(c2ncnc3n[nH]c(Br)c23)CC1,·,35.5,42.1,15.7,·,·
COc1ccc(SN=C2C(C)=CC(=O)C=C2C)cc1,-0.9,12.3,-31.3,-2.3,16.3,13.7
CCCCN(C(=O)C(C)Oc1cccc(Cl)c1)c1c(N)n(CCC)c(=O)[nH]c1=O (stereo unspecified),2.7,4.6,-16.5,22.1,5.3,-4.8
O=C(O)CCc1ccc(-c2ccccc2)n1NC(=O)c1ccco1,-8.3,2.4,6.4,21.0,1.4,-2.2
COc1ccccc1CNc1nc2cc(-c3ccc(OC)c(OC)c3)sc2c(=O)n1C,·,77.0*,43.5,-34.7,·,12.7
O=C(C1CCCCC1)N1CCN(S(=O)(=O)c2cccc([N+](=O)[O-])c2)CC1,0.3,17.3,-3.7,-2.1,-5.8,11.2
O=C1CCC[C@@H]2C=C[C@H](c3ccc(Br)cc3)[C@H]3CCN1[C@@H]32,·,8.4,6.2,1.7,·,·
CCOc1ccccc1Nc1cc(C)nc2ccccc12,7.8,-3.1,-22.1,19.4,·,92.0*
O=C(NCCCSc1ccccc1)c1cc(Cl)ccc1O,-3.0,55.4*,37.3,-22.3,0.2,21.5
Cc1c(/C=C/C(=O)c2ccccc2)cnn1C,-22.3,-2.4,-61.6,-193.6,-56.3,-22.7
O=C(COC(=O)c1ccccc1[N+](=O)[O-])c1ccc(C2CCCCC2)cc1,12.5,81.0*,78.3*,17.4,-14.7,21.4
CCCC(C(=O)Nc1ccncc1)c1ccccc1 (stereo unspecified),-3.0,-3.4,4.6,17.4,11.0,11.7
Cc1c(NC(=O)CSc2ccc(Cl)cc2)cccc1-c1nc2ncccc2o1,12.8,42.9,46.6,-15.2,-1.3,2.8
OC(c1cccc(CN2CCCCC2)c1)c1ncc(-c2cccc(C(F)(F)F)c2)[nH]1 (stereo unspecified),·,-3.0,8.9,-3.4,·,-15.8
COc1cccc(N2CCN(C(C)C(=O)NC34CC5CC(CC(C5)C3)C4)CC2)c1 (stereo unspecified),-1.1,90.0*,3.9,8.3,1.7,18.8
CN(C)c1ccc(NC(=O)c2cccc(C(=O)Nc3ccc(N(C)C)cc3)n2)cc1,4.3,50.6*,11.4,-91.6,-12.0,-45.2
COc1cccc(C(=O)N/N=C(/c2ccccc2)c2ccccn2)c1,39.9,-52.6,-18.9,-15.4,66.1*,79.0
O=C(C1CC(c2ccc(F)cc2)=NO1)N1CCCc2ccccc21 (stereo unspecified),4.8,8.4,-14.2,-40.5,-9.7,3.3
N#Cc1ccc(NC(=O)Nc2cccc(C#N)c2)cc1,4.3,-33.7,28.4,-51.0,-24.0,12.2
Nc1c(OS(=O)(=O)c2ccccc2)cccc1OS(=O)(=O)c1ccccc1,-47.4,-7.7,-68.5,-271.0,·,-92.7
COc1cc(OC)c(OC)cc1/C=C1\CC(C)C/C(=C\c2cc(OC)c(OC)cc2OC)C1=O (stereo unspecified),19.3,63.7*,36.8,28.9,51.2,93.6*
COc1cc(SC)ccc1C(=O)Nc1cccc(S(=O)(=O)NC2=NCCC2)c1,-3.1,2.2,-3.5,-26.8,-13.3,13.9
OC(CNCC1CCCO1)COc1ccc(OCC(O)CNCC2CCCO2)cc1 (stereo unspecified),2.5,11.1,9.1,13.6,1.2,2.2
Cc1onc(-c2c(F)cccc2Cl)c1C(=O)OCC(=O)NCc1ccco1,-39.4,6.3,53.8*,-91.1,-15.6,-15.8
SMILES,EBV LMP1 NFkB,TWEAK Fn14 block,TROY NFkB inh,HIF-2a inh,MITF TRPM1 inh,Shn3 inh set2
Cc1cccc(C)c1-n1nnnc1C1(C)CCC(=O)N1Cc1ccco1 (stereo unspecified),·,1.9,-11.2,9.0,·,·
Cc1ncoc1C(=O)Nc1ncc([N+](=O)[O-])s1,23.3,50.0*,0.6,-92.1,-7.3,-16.7
COc1cc(C(=O)NCCCN2CCCC2=O)cc(Br)c1OCc1ccccc1,-3.5,24.0,-17.8,19.1,3.7,20.2
CC(=O)c1ccc(-n2c(CCC(=O)O)ccc2-c2cccs2)cc1,-6.3,60.6*,57.2*,-86.9,3.2,-87.7
Cc1c(CCOC(=O)CC23CC4CC(CC(C)(C4)C2)C3)sc[n+]1CC(=O)c1ccccc1,5.6,15.9,20.7,-12.2,84.4*,57.7
CN(C)CCCn1c2c(c(SCC(=O)Nc3ccc4c(c3)OCCO4)nc1=O)CCCC2,-0.6,-0.5,12.1,1.9,·,-9.5
O=C(Cn1cc(COc2ccc(Br)cc2[N+](=O)[O-])nn1)c1ccc(O)cc1,-7.5,-6.9,-3.8,3.0,5.2,12.8
Cc1cc(/C=C(\C#N)C(=O)Nc2ccc(F)cc2)c(C)n1-c1ccc(N2CCOCC2)c([N+](=O)[O-])c1,26.0,53.4*,37.5,-7.9,25.5,72.2
CSCCC(NS(=O)(=O)c1ccccc1F)C(=O)N1CCCCCCC1 (stereo unspecified),5.3,7.6,3.9,19.4,3.9,9.1
Cc1ccccc1OCC(=O)NCCCNC(=O)c1ccncc1,-7.0,-0.1,-12.5,-4.8,-0.5,5.8
CCN(C(=O)c1ccc(C(C)(C)C)cc1)c1nnc(Cn2nnc3ccccc32)s1,2.2,72.5*,40.0,28.8,39.4,93.4*
Cc1ccc(C(C(=O)NC2CCCCC2)N(Cc2cccnc2)C(=O)c2csnn2)cc1 (stereo unspecified),-13.1,91.9*,11.4,5.1,8.2,3.3
Cc1ccc(S(=O)(=O)N2CCCCC2)cc1NC(=O)CNc1ccccc1N1CCCC1=O,41.7*,12.4,2.8,3.6,-6.7,-2.8
CCOC(=O)c1c(C)n(-c2ccc(C)cc2)c2ccc(OCC(O)CNCC3CCCO3)cc12 (stereo unspecified),-9.9,-2.1,-11.5,12.5,69.4*,80.3
O=S(=O)(CC(CN1CCOCC1)N1CCOCC1)c1ccccc1 (stereo unspecified),0.9,0.4,2.8,5.8,6.0,1.1
COc1cccc(N=Nc2ccc3cccnc3c2O)c1,38.9,-130.2,17.4,-70.0,43.4,89.6*
COC(=O)Nc1ccc(S(=O)(=O)N2CCCc3cccc(O)c32)cc1,-4.3,9.9,21.2,9.1,·,16.9
c1ccc(OCCNc2nc(NCC3CC3)nc3ccsc23)cc1,·,48.1,17.3,-0.8,·,79.2
COc1ccc(C(=O)Sc2ccc(Cl)cc2)cc1OC,-5.6,57.4*,5.3,-31.3,-16.0,1.2
CC(C)c1ccc(/C=C/C(=O)O)cc1,0.0,2.2,-12.9,-2.9,0.2,-9.9
O=C(N=c1nc2ccccn2s1)c1ccccc1,9.0,94.9*,58.8*,-41.1,-7.1,28.0
